Screening results deposited in PubChem BioAssay by Milwaukee Institute for Drug Discovery.
An excerpt weighted towards active compounds, which were near 6.8% of everything screened.
Cy5 interf NS3h = enhances or quenches Cy5 fluorescence in NS3h assay | Cy5-dT15 DNA with NS3h, fluorescence interference; actives lie on both sides; signal over control mean, under 1 quenches | fluorescence interference ratio at 100 µM | actives 6% (n = 16,000) | AID 720488;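 active = compound fluorescence over control fluorescence at most 0.8, a quencher, or at least a set upper limit, an enhancer; inactive = ratio between 0.8 and the set upper limit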
HCV NS3h FP = hepatitis C NS3 helicase inhibition, primary screen; NS3h Cy5-dT15 DNA binding, fluorescence polarization; inhibition, % at 100 µM; actives 1.6% (n = 16,000); AID 687043;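 active = inhibition above the average over every tested compound plus 3 SD, cut at about 40% in these data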
* marks the source's active call; other numbers are inactive results.

SMILES | Cy5 interf NS3h | HCV NS3h FP
CCOc1cccc(C(=O)Nc2ccc3nn(-c4ccc(F)cc4)nc3c2)c1 | 1.1 | -24
COC(=O)c1ccc(C(=O)OC)c(NC(=O)c2c(Cl)cccc2Cl)c1 | 1.1 | 19
O=C(CCCOc1ccc(Cl)cc1Cl)Nc1ncn[nH]1 | 0.97 | 1
CN1C(=O)C(=Cc2ccc(O)c([N+](=O)[O-])c2)C(=O)N(C)C1=O | 1.1 | 11
O=C(c1ccco1)N1CCN(C(c2ccccc2)c2ccccc2)CC1 | 0.96 | 19
O=C(O)CC(NS(=O)(=O)c1cc(Cl)ccc1Cl)c1ccccc1 (centres undefined) | 0.97 | 4
COc1ccc(CCNC(=O)CN(c2cccc([N+](=O)[O-])c2)S(=O)(=O)c2ccccc2)cc1OC | 1 | 14
CCOC(=O)C1=C(c2ccccc2)NC(=S)NC1c1ccc(OC(C)C)cc1 (centres undefined) | 0.88 | 8
CCOc1ccc(C(=O)Nc2ccc(OC)cc2)cc1[N+](=O)[O-] | 0.96 | 16
COc1ccc(N(CC(=O)Nc2ccccc2Cl)S(=O)(=O)c2ccc(C)cc2)c(OC)c1 | 1.2* | -1
Cc1cccc(N2C(=O)C(=O)C(=C(O)c3ccccc3)C2c2ccccc2)n1 (centres undefined) | 1 | 2
C=CCNC(=O)C(=O)NCCN1CCOCC1 | 1.2 | 6
COc1cc([N+](=O)[O-])ccc1NC(=O)C(C)C | 1 | -2
COc1ccc(N=Cc2ccc(O)c(OC)c2)cc1 | 0.8* | 11
Cc1cc(C)nc(N=C(N)Nc2ccc(Cl)cc2C(=O)c2ccccc2)n1 | 0.79* | 1
COc1cc([N+](=O)[O-])ccc1NC(=S)NC(=O)/C=C/c1ccccc1 | 0.9 | -17
CCn1c2ccccc2c2cc(NC(=O)C/C(C)=N\NC(=O)OCc3ccc(OC)cc3)ccc21 | 1 | 3
CC1(C)CC(=O)C=C(Nc2ccccc2C#N)C1 | 0.97 | -5
COc1ccc(C2=NN(c3nc(-c4ccc(F)cc4)cs3)C(c3ccc(OC)cc3)C2)cc1 (centres undefined) | 1 | 2
c1ccc(Nc2ccc3nc4ccccc4nc3c2)cc1 | 0.55* | 15
COc1cc(/C=C2/SC(=S)N(c3ccccc3)C2=O)ccc1OC(=O)c1ccc(F)cc1 | 1 | 11
CCC(=O)Oc1cc2oc(CC)c(-c3nc(C)cs3)c(=O)c2cc1CC | 0.91 | 18
O=C(CSc1ccccn1)OCC(=O)c1ccc(Br)cc1 | 0.64* | 4
COC(=O)C1=NN(C(=O)OC(C)(C)C)C(O)(C(C)(C)C)C1 (centres undefined) | 0.97 | -6
O=C1C=CC(=NS(=O)(=O)c2ccc(Cl)cc2)C=C1 | 0.96 | 19
SMILES | Cy5 interf NS3h | HCV NS3h FP
O=C1CC(Nc2ccc(F)cc2)C(=O)N1c1ccc(N2CCOCC2)cc1 (centres undefined) | 1 | 13
NC(=O)CN1C(=O)/C(=C2\SC(=S)N(Cc3ccccc3)C2=O)c2ccccc21 | 0.8* | 7
O=C1c2cc(S(=O)(=O)NCCCO)ccc2-c2ccc(S(=O)(=O)NCCCO)cc21 | 0.63* | -5
Cc1ccc(NC(=O)c2ccco2)cc1Br | 1 | 5
CCCCNC(=O)C(=O)NCCCO | 0.99 | 4
CCOCP(=O)(COCC)COCC | 1.1 | 1
N/C(Cc1ccc([N+](=O)[O-])cc1)=N/OC(=O)c1cccc(I)c1 | 1.1 | 14
CCN(C(=O)c1ccccc1Cl)c1ccccc1 | 0.67* | 7
CCOc1cc(/C=C2\SC(=S)N(CC(C)C)C2=O)ccc1O | 0.78* | 13
COC(=O)c1ccc(-n2c(C)cc(C=C3C(=O)N(C)C(=O)N(C)C3=O)c2C)cc1 | 0.8* | 16
COc1ccc(C2CC(c3ccc(C)cc3)=NN2C(C)=O)cc1 (centres undefined) | 1 | 9
O=C(O)CCCN1C(=O)/C(=C/c2ccc3c(c2)OCO3)SC1=S | 0.92 | 12
O=C1c2cccc3cccc(c23)C(=O)N1CCS(=O)(=O)OCC(F)(F)C(F)F | 0.85 | 22
CC(=O)Nc1ccccc1NC(=O)c1ccc(F)cc1 | 0.93 | 8
COc1cc(Cl)cc(/C=C2\SC(=S)N(C)C2=O)c1O | 0.94 | 6
CC1(C)CC(=O)c2c(oc3ccc(NS(=O)(=O)c4ccc5c6c(cccc46)C(=O)N5)cc23)C1 | 0.99 | 5
COc1cc([N+](=O)[O-])ccc1N=S(C)C | 0.93 | -7
CC(=O)C(C(=O)c1ccccc1)C1(O)C(=O)Nc2ccccc21 (centres undefined) | 0.79* | -3
CC1CCN(C(=O)COc2ccc(-c3ccccc3)cc2)CC1 | 0.67* | 25
COc1ccc(/C(C)=N\N=C(\C)c2ccc(OC)cc2OC)c(OC)c1 | 0.67* | 16
COc1ccc(NC(=O)CSc2nc3ccccc3s2)c(OC)c1 | 0.63* | 4
COC(=O)c1ccc(-c2ccc(/C=C3/SC(=S)N(C)C3=O)o2)cc1 | 0.88 | -7
Cc1ccc(N2C(=O)/C(=C/C=C/c3ccccc3)C(=O)NC2=S)cc1 | 0.72* | 34
COc1ccc(S(=O)(=O)N2CCN(C(=O)c3cccc(F)c3)CC2)cc1 | 1 | 3
COC(=O)CN1C(c2ccc(OC)cc2)Nc2ccc(Br)cc2C1c1ccccc1 (centres undefined) | 1 | 6
SMILES | Cy5 interf NS3h | HCV NS3h FP
Cc1ccc(/C=C(\C#N)c2nc3ccccc3s2)cc1 | 0.86 | 3
C/C(=N/OCc1nc2c3c4c(sc3ncn2n1)C(C)(C)NC(C)(C)C4)c1ccc(Br)cc1 | 1.1 | 0
COc1ccc(OC)c(C2C3=C(CC(C)(C)CC3=O)OC3=C2C(=O)CC(C)(C)C3)c1 | 1.1 | 3
Cc1cccn2c(=O)c(/C=C3\SC(=S)N(Cc4ccco4)C3=O)c(NCCCn3ccnc3)nc12 | 0.82 | 11
O=C(/C=C/c1ccccc1)N1CCC(CN2C(=O)c3cccc4cccc(c34)C2=O)CC1 | 0.89 | 13
CCc1c(O)nc2n(c1=O)CCCS2 | 1 | -5
CSc1ccc(S(=O)(=O)N(CC(=O)Nc2cccc(Br)c2)c2ccc(C)cc2)cc1 | 0.85 | 10
CCOc1ccccc1NC(=O)c1c(NC(=O)C(C)(C)C)sc2c1CCCCC2 | 1.1 | 0
COc1cc(/C=C2\SC(=S)N(C3CCS(=O)(=O)C3)C2=O)ccc1O (centres undefined) | 0.98 | 7
O=C(O)CCCc1nc2ccccc2s1 | 1 | -5
CCOC(=O)c1c(-c2ccc(C)cc2)csc1NC(=O)C(C)(C)C | 0.69* | 19
Cc1ccc(NC(=O)C2C3CC/C=C\CCC32)cc1 (centres undefined) | 1 | 2
Cc1ccc(C(=O)O/N=C(/N)Cc2cccc3ccccc23)cc1[N+](=O)[O-] | 1 | 20
Cc1nc(Nc2nc(O)cc(=O)[nH]2)nc2c(C)cccc12 | 0.64* | -4
O=C(NCC1CCCO1)c1cc2n(n1)C(C(F)(F)F)CC(c1cccs1)N2 (centres undefined) | 1 | 4
O=c1cc(-c2ccccc2)nc2cc(-c3cccc(F)c3)[nH]n12 | 1 | 2
COc1ccc2c(c1)C(NC(=O)C(F)(F)F)CC2=O (centres undefined) | 0.62* | -2
N#Cc1c(-c2ccco2)c2c([nH]c1=S)CCCC2 | 1.1 | 18
CSc1ccc(/C=C/C(=O)c2ccc(NC(=O)c3cccs3)cc2)cc1 | 0.71* | 21
Cc1ccc(S(=O)(=O)OCP(=O)(c2ccccc2)c2ccccc2)cc1 | 0.77* | 9
CC(C)OC(=O)c1cc2nc(-c3cccs3)cc(C(F)(F)F)n2n1 | 0.66* | 10
